From PubChem BioAssay AID1159580 (chemical genetic matrix, 2015)
About 2,000 (36%) of roughly 5,500 compounds were called active. Roughly 18% stayed inconclusive and do not appear here. The list shows a part of the results. Values without a mark were called inactive. No stated cut-off is given here; in the data, active means normalized growth mostly below about 0.91 (no sharp cut-off); inconclusive means no clear call, values can overlap the other calls; inactive means mostly above about 0.92.

Assay: chemical genetic growth profiling, strain panel (AID 1159580);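 further: tested at 20 µM; growth read once vehicle control cultures reached saturation at 30 °C; 1 = growth at the plate median or of vehicle wells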
Conditions: S. cerevisiae deletion strains, growth OD

With `C=CC[C@@H]1/C=C(\C)C[C@H](C)C[C@H](OC)[C@H]2O[C@@](O)(C(=O)C(=O)N3CCCC[C@H]3C(=O)O[C@H](/C(C)=C/[C@@H]3CC[C@@H](O)[C@H](OC)C3)[C@H](C)[C@@H](O)CC1=O)[C@H](C)C[C@@H]2OC` the normalized growth (locus YAL021C, strain ccr4, stronger effect = lower value) was 0.844 (active), the normalized growth (locus YAL026C, strain drs2, stronger effect = lower value) was 0.6 (active) and the normalized growth (locus YAL030W, strain snc1, stronger effect = lower value) was 1.02. For the same compound, the normalized growth (locus YBL061C, strain skt5, stronger effect = lower value) was 1.09 [resistant] (active), the normalized growth (locus YBR009C, strain hhf1, stronger effect = lower value) was 0.946 and the normalized growth (locus YBR023C, strain chs3, stronger effect = lower value) was 1. For the same compound, the normalized growth (locus YBR171W, strain sec66, stronger effect = lower value) was 1.14 [resistant] (active), the normalized growth (locus YBR231C, strain swc5, stronger effect = lower value) was 0.988 and the normalized growth (locus YBR279W, strain paf1, stronger effect = lower value) was 1.03. The normalized growth (locus YCL011C, strain gbp2, stronger effect = lower value) was 0.988, the normalized growth (locus YCL016C, strain dcc1, stronger effect = lower value) was 0.896 (active) and the normalized growth (locus YCL069W, strain vba3, stronger effect = lower value) was 1.02. For the same compound, the normalized growth (locus YCR088W, strain abp1, stronger effect = lower value) was 0.995, the normalized growth (locus YDL005C, strain med2, stronger effect = lower value) was 1.04 and the normalized growth (locus YDL040C, strain nat1, stronger effect = lower value) was 1.02. For the same compound, the normalized growth (locus YDR001C, strain nth1, stronger effect = lower value) was 1.04, the normalized growth (locus YDR069C, strain doa4, stronger effect = lower value) was 0.829 (active) and the normalized growth (locus YDR137W, strain rgp1, stronger effect = lower value) was 0.174 (active). For the same compound, the normalized growth (locus YDR159W, strain sac3, stronger effect = lower value) was 0.974, the normalized growth (locus YDR195W, strain ref2) was 0.773 (active) and the normalized growth (locus YDR297W, strain sur2, stronger effect = lower value) was 1.03. For the same compound, the normalized growth (locus YDR334W, strain swr1, stronger effect = lower value) was 1.1, the normalized growth (locus YDR335W, strain msn5, stronger effect = lower value) was 0.96 and the normalized growth (locus YDR392W, strain spt3, stronger effect = lower value) was 0.55 (active). It also gave a normalized growth (locus YEL003W, strain gim4, stronger effect = lower value) of 0.99, a normalized growth (locus YEL037C, strain rad23, stronger effect = lower value) of 1.04 and a normalized growth (locus YEL061C, strain CIN8 (second series), stronger effect = lower value) of 1. The normalized growth (locus YER015W, strain faa2, stronger effect = lower value) was 1.04, the normalized growth (locus YER016W, strain bim1, stronger effect = lower value) was 0.909 (active) and the normalized growth (locus YER111C, strain swi4, stronger effect = lower value) was 1.02. For the same compound, the normalized growth (locus YER155C, strain BEM2 (second series), stronger effect = lower value) was 0.705 (active), the normalized growth (locus YFR010W, strain ubp6, stronger effect = lower value) was 0.877 (active) and the normalized growth (locus YGL167C, strain pmr1, stronger effect = lower value) was 1.06. For the same compound, the normalized growth (locus YGL173C, strain kem1, stronger effect = lower value) was 0.848 (active), the normalized growth (locus YGL227W, strain vid30, stronger effect = lower value) was 1.05 and the normalized growth (locus YGL240W, strain doc1, stronger effect = lower value) was 1.06. For the same compound, the normalized growth (locus YGL253W, strain hxk2, stronger effect = lower value) was 0.983, the normalized growth (locus YHR013C, strain ard1, stronger effect = lower value) was 0.912 and the normalized growth (locus YHR027C, strain rpn1, stronger effect = lower value) was 1.03. The normalized growth (locus YHR030C, strain SLT2, stronger effect = lower value) was 0.7 (active), the normalized growth (locus YHR079C, strain IRE1, stronger effect = lower value) was 0.719 (active) and the normalized growth (locus YHR142W, strain chs7, stronger effect = lower value) was 0.881. For the same compound, the normalized growth (locus YJL092W, strain hpr5, stronger effect = lower value) was 1.02, the normalized growth (locus YJL095W, strain BCK1 (second series), stronger effect = lower value) was 0.91 (active) and the normalized growth (locus YJL095W, strain BCK1, stronger effect = lower value) was 0.754 (active). The normalized growth (locus YJL115W, strain asf1, stronger effect = lower value) was 1.05, the normalized growth (locus YJL129C, strain trk1, stronger effect = lower value) was 0.845 (active) and the normalized growth (locus YJL154C, strain vps35, stronger effect = lower value) was 1.04. For the same compound, the normalized growth (locus YJL164C, strain tpk1, stronger effect = lower value) was 0.915 (active), the normalized growth (locus YJL166W, strain qcr8, stronger effect = lower value) was 0.982 and the normalized growth (locus YJL187C, strain SWE1, stronger effect = lower value) was 1.03. For the same compound, the normalized growth (locus YJR066W, strain TOR1, stronger effect = lower value) was 0.746 (active), the normalized growth (locus YKL160W, strain elf1, stronger effect = lower value) was 0.956 and the normalized growth (locus YKR026C, strain gcn3, stronger effect = lower value) was 1.04. For the same compound, the normalized growth (locus YKR091W, strain srl3, stronger effect = lower value) was 1.04, the normalized growth (locus YLL001W, strain dnm1, stronger effect = lower value) was 0.932 and the normalized growth (locus YLL026W, stronger effect = lower value) was 1.02. For the same compound, the normalized growth (locus YLL041C, strain sdh2, stronger effect = lower value) was 1.05, the normalized growth (locus YLR027C, strain aat2, stronger effect = lower value) was 0.976 and the normalized growth (locus YLR113W, strain HOG1, stronger effect = lower value) was 0.66 (active). The normalized growth (locus YLR221C, strain rsa3, stronger effect = lower value) was 0.922, the normalized growth (locus YLR258W, strain gsy2, stronger effect = lower value) was 0.986 and the normalized growth (locus YLR262C, strain YPT6 (second series), stronger effect = lower value) was 0.137 (active). For the same compound, the normalized growth (locus YLR320W, strain mms22, stronger effect = lower value) was 0.734 (active), the normalized growth (locus YLR342W, strain FKS1, stronger effect = lower value) was 0.0809 (active) and the normalized growth (locus YLR357W, strain rsc2, stronger effect = lower value) was 0.949. It also gave a normalized growth (locus YLR370C, strain arc18, stronger effect = lower value) of 0.936, a normalized growth (locus YLR384C, strain iki3, stronger effect = lower value) of 1.05 and a normalized growth (locus YML120C, strain ndi1, stronger effect = lower value) of 0.965. For the same compound, the normalized growth (locus YMR058W, strain fet3, stronger effect = lower value) was 0.995, the normalized growth (locus YMR125W, strain sto1, stronger effect = lower value) was 0.844 (active) and the normalized growth (locus YMR129W, stronger effect = lower value) was 1.04. The normalized growth (locus YMR205C, strain PFK2, stronger effect = lower value) was 0.78 (active), the normalized growth (locus YMR231W, strain pep5, stronger effect = lower value) was 0.176 (active) and the normalized growth (locus YNL071W, strain lat1, stronger effect = lower value) was 0.746 (active). The normalized growth (locus YNL183C, strain NPR1, stronger effect = lower value) was 0.781 (active), the normalized growth (locus YNL209W, strain ssb2, stronger effect = lower value) was 1.03 and the normalized growth (locus YNL248C, strain rpa49, stronger effect = lower value) was 1.03. The normalized growth (locus YNL322C, strain KRE1 (second series), stronger effect = lower value) was 0.962, the normalized growth (locus YNR049C, strain mso1, stronger effect = lower value) was 1.03 and the normalized growth (locus YOR001W, strain rrp6, stronger effect = lower value) was 0.761 (active). The normalized growth (locus YOR070C, strain gyp1, stronger effect = lower value) was 0.944, the normalized growth (locus YOR080W, strain dia2, stronger effect = lower value) was 1.05 and the normalized growth (locus YOR083W, strain WHI5, stronger effect = lower value) was 0.931. For the same compound, the normalized growth (locus YOR106W, strain vam3, stronger effect = lower value) was 0.736 (active), the normalized growth (locus YOR231W, strain MKK1, stronger effect = lower value) was 0.7 (active) and the normalized growth (locus YOR265W, strain rbl2, stronger effect = lower value) was 1.05. The normalized growth (locus YOR270C, strain vph1, stronger effect = lower value) was 0.514 (active), the normalized growth (locus YOR290C, strain snf2, stronger effect = lower value) was 0.894 and the normalized growth (locus YPL051W, strain arl3, stronger effect = lower value) was 0.67 (active). For the same compound, the normalized growth (locus YPL078C, strain atp4, stronger effect = lower value) was 0.951, the normalized growth (locus YPL106C, strain sse1, stronger effect = lower value) was 0.72 (active) and the normalized growth (locus YPL240C, strain hsp82, stronger effect = lower value) was 1.03. The normalized growth (locus YPL256C, strain CLN2, stronger effect = lower value) was 0.695 (active).
